Targets with a hit are over-represented here; the source holds about 7,900 in all. About 0.6% of all pairs of compound and target were hits. Values without a mark were called inactive.
molecular target: ZWILCH (UniProt Q9H900); experiment: log2 fold change, soluble protein after heating vs DMSO (PISA); higher = thermal stabilisation; K562 cells, 10 uM, 30 min; active = over 0.2 and 3.5 SD of the protein, either way, in both replicates (recomputed)
How it was run: (§1)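 K562 cells at 2×10^6 cells/mL were exposed to 10 μM compound for 30 min, then aliquots were heated for 3 min across 48°C-58°C, pooled, and extracted in PBS containing 0.5% NP-40 at 4°C. The supernatant after 21,000xg for 90 min was taken as soluble protein and measured by TMTpro 16plex LC-MS/MS with channel sums equalised. Thermal stability is reported relative to control samples, with values from duplicates. Fold changes are given on a log2 scale.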

Chain of ZWILCH (Q9H900 whole entry, looked up): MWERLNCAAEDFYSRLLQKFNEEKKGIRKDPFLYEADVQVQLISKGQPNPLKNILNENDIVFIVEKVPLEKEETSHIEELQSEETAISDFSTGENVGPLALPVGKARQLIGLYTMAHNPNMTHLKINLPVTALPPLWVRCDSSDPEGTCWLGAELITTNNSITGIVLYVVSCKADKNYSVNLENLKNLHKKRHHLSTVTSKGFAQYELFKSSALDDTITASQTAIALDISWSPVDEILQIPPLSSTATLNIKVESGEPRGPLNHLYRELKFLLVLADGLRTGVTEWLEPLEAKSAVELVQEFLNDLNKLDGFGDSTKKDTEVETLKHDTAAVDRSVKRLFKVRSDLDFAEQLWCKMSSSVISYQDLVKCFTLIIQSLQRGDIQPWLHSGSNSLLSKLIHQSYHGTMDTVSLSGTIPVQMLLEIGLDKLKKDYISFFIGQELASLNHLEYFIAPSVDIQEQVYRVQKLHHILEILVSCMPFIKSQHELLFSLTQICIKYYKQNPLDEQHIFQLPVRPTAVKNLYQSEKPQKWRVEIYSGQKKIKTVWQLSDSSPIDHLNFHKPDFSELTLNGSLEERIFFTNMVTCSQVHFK

Row | SMILES | log2 fold change
1 | CON(C)C(=O)N1N=C(c2cc(F)ccc2F)S[C@@]1(CCCN)c1ccccc1 [filanesib] | 0.016
2 | CN1CC[C@H](c2c(O)cc(O)c3c(=O)cc(-c4ccccc4Cl)oc23)[C@H](O)C1 [alvocidib] | -0.034
3 | NC(=O)c1cnc(N[C@@H]2CCCC[C@@H]2N)nc1Nc1cccc(-n2nccn2)c1 | -0.085
4 | Cc1cc(Nc2cc(N3CCN(C)CC3)nc(Sc3ccc(NC(=O)C4CC4)cc3)n2)n[nH]1 [tozasertib] | 0.041
5 | CC(C)(O)CC(=O)NCCn1ccc2ncnc(Nc3ccc(Oc4cccc(C(F)(F)F)c4)c(Cl)c3)c21 | 0.012
6 | Cc1ncc(-c2ccnc(Nc3ccc(S(C)(=O)=O)cc3)n2)n1C(C)C | 0.071
7 | CN(C)CC(=O)Nc1ccc2[nH]c(=O)c3ccccc3c2c1 | 0.051
8 | CS(=O)(=O)c1ccc(-c2cnc(N)c(C(=O)Nc3ccccc3)n2)cc1 | -0.003
9 | Cn1cc(-c2ccc3nnc(C(F)(F)c4ccc5ncccc5c4)n3n2)cn1 | -0.069
10 | c1cn2cc(-c3ccc4cn[nH]c4c3)nc(Nc3ccc(N4CCOCC4)cc3)c2n1 [entospletinib] | 0.022
11 | CC1=C(C(=O)Nc2cc3cn[nH]c3cc2F)C(c2ccc(C(F)(F)F)cc2)CC(=O)N1 (configuration not stated) | -0.051
12 | CNc1nc(-c2ccc3c(N)n[nH]c3c2)cc(N2C[C@@H](C(=O)NC3CCCCC3)CC[C@H]2C)n1 | -0.037
13 | C#Cc1cccc(Nc2ncnc3cc(OCCOC)c(OCCOC)cc23)c1 [erlotinib] | 0.009
14 | CN1CCN(c2nc(C3=C(c4c[nH]c5ccccc45)C(=O)NC3=O)c3ccccc3n2)CC1 [sotrastaurin] | -0.059
15 | Cc1ccc(Sc2cncc3sc(C(N)=O)cc23)cc1 | -0.068
16 | Cc1cc(Nc2cc(CN3CCOCC3)c3nc(C)c(Cc4ccc(Cl)cc4F)n3n2)n[nH]1 [gandotinib] | -0.12

Row | SMILES | log2 fold change
17 | Cc1cc(SCc2sc(-c3ccc(C(F)(F)F)cc3)nc2C)ccc1OCC(=O)O | 0.027
18 | Cc1ccc(NC(=O)c2ccc(CN3CC[C@H](N(C)C)C3)c(C(F)(F)F)c2)cc1Nc1nccc(-c2cncnc2)n1 [bafetinib] | -0.031
19 | C[C@@H](Oc1cc(-c2cnn(C3CCNCC3)c2)cnc1N)c1c(Cl)ccc(F)c1Cl [crizotinib] | -0.068
20 | CC(C)(C)Cn1c(N)nc2ccc(-c3[nH]c(C(C)(C)C)nc3-c3ccc(F)cc3)nc21 [ralimetinib] | 0.049
21 | O=C1c2ccccc2-c2n[nH]c3cccc1c23 | -0.007
22 | CCCS(=O)(=O)Nc1ccc(F)c(C(=O)c2c[nH]c3ncc(Cl)cc23)c1F | 0.016
23 | FC(F)(F)c1ccc(/C=C/c2nc(COc3ccc(CCCCn4ccnn4)cc3)co2)cc1 [mubritinib] | 0.037
24 | CCCS(=O)(=O)Nc1ccc(F)c(C(=O)c2c[nH]c3ncc(-c4ccc(Cl)cc4)cc23)c1F [vemurafenib] | 0.04
25 | O=C(CCCCCCNC(=O)c1cnc(N(c2ccccc2)c2ccccc2Cl)nc1)NO [citarinostat] | 0.104
26 | NC1(Cc2ccc(Cl)cc2)CCN(c2ncnc3[nH]ccc23)CC1 | -0.049
27 | COC(=O)[C@H](CCSC)NC(=O)c1ccc(NC[C@@H](N)CS)cc1-c1ccccc1 | -0.077
28 | CS(=O)(=O)N1CCN(Cc2cc3nc(-c4cccc5[nH]ncc45)nc(N4CCOCC4)c3s2)CC1 [pictilisib] | -0.026
29 | CCn1c(C(=O)N(C2CC2)C2CC2)cc2c3c(ncn3C)c(Nc3cc(C)n(C)n3)nc21 | 0.021
30 | O=C(CCCCCCC(=O)Nc1ccccc1)NO [vorinostat] | 0.056
31 | CC(C)N(C[C@H]1O[C@@H](n2cnc3c(N)ncnc32)[C@H](O)[C@@H]1O)[C@H]1C[C@@H](CCc2nc3cc(C(C)(C)C)ccc3[nH]2)C1 [pinometostat] | 0.074

molecular target: ZYG11B (UniProt Q9C0D3); experiment: as above
Sequence (Q9C0D3 whole entry, looked up): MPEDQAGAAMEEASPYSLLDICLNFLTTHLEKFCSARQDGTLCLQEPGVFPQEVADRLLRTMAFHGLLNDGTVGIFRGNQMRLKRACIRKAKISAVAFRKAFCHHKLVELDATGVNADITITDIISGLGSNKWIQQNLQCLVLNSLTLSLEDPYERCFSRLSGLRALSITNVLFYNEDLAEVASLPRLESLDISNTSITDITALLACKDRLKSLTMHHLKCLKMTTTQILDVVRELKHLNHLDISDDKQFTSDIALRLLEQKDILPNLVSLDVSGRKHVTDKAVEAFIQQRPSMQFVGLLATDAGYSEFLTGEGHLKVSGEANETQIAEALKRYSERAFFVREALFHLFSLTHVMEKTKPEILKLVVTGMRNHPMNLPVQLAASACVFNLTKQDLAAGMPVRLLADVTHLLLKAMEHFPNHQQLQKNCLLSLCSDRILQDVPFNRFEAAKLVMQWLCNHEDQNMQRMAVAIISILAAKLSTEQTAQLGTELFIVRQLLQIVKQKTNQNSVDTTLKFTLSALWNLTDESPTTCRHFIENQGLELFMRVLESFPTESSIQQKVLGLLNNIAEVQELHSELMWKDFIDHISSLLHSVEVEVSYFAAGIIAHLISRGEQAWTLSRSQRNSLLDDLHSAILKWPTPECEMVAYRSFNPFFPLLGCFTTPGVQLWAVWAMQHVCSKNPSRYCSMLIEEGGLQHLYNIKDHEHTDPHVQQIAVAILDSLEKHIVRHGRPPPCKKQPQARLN
How it was run: as §1

Row | SMILES | log2 fold change
32 | CON(C)C(=O)N1N=C(c2cc(F)ccc2F)S[C@@]1(CCCN)c1ccccc1 [filanesib] | 0.014
33 | CN1CC[C@H](c2c(O)cc(O)c3c(=O)cc(-c4ccccc4Cl)oc23)[C@H](O)C1 [alvocidib] | -0.055
34 | NC(=O)c1cnc(N[C@@H]2CCCC[C@@H]2N)nc1Nc1cccc(-n2nccn2)c1 | 0.022
35 | Cc1cc(Nc2cc(N3CCN(C)CC3)nc(Sc3ccc(NC(=O)C4CC4)cc3)n2)n[nH]1 [tozasertib] | -0.031
36 | CC(C)(O)CC(=O)NCCn1ccc2ncnc(Nc3ccc(Oc4cccc(C(F)(F)F)c4)c(Cl)c3)c21 | -0.017
37 | Cc1ncc(-c2ccnc(Nc3ccc(S(C)(=O)=O)cc3)n2)n1C(C)C | 0.037
38 | CN(C)CC(=O)Nc1ccc2[nH]c(=O)c3ccccc3c2c1 | -0.003
39 | CS(=O)(=O)c1ccc(-c2cnc(N)c(C(=O)Nc3ccccc3)n2)cc1 | 0.01
40 | Cn1cc(-c2ccc3nnc(C(F)(F)c4ccc5ncccc5c4)n3n2)cn1 | 0
41 | c1cn2cc(-c3ccc4cn[nH]c4c3)nc(Nc3ccc(N4CCOCC4)cc3)c2n1 [entospletinib] | 0.068
42 | CC1=C(C(=O)Nc2cc3cn[nH]c3cc2F)C(c2ccc(C(F)(F)F)cc2)CC(=O)N1 (configuration not stated) | -0.06
43 | CNc1nc(-c2ccc3c(N)n[nH]c3c2)cc(N2C[C@@H](C(=O)NC3CCCCC3)CC[C@H]2C)n1 | 0.002
44 | C#Cc1cccc(Nc2ncnc3cc(OCCOC)c(OCCOC)cc23)c1 [erlotinib] | -0.015
45 | CN1CCN(c2nc(C3=C(c4c[nH]c5ccccc45)C(=O)NC3=O)c3ccccc3n2)CC1 [sotrastaurin] | 0.026
46 | Cc1ccc(Sc2cncc3sc(C(N)=O)cc23)cc1 | -0.028
47 | Cc1cc(Nc2cc(CN3CCOCC3)c3nc(C)c(Cc4ccc(Cl)cc4F)n3n2)n[nH]1 [gandotinib] | 0.093

Row | SMILES | log2 fold change
48 | Cc1cc(SCc2sc(-c3ccc(C(F)(F)F)cc3)nc2C)ccc1OCC(=O)O | -0.133
49 | Cc1ccc(NC(=O)c2ccc(CN3CC[C@H](N(C)C)C3)c(C(F)(F)F)c2)cc1Nc1nccc(-c2cncnc2)n1 [bafetinib] | -0.272 (active)
50 | C[C@@H](Oc1cc(-c2cnn(C3CCNCC3)c2)cnc1N)c1c(Cl)ccc(F)c1Cl [crizotinib] | -0.031
51 | CC(C)(C)Cn1c(N)nc2ccc(-c3[nH]c(C(C)(C)C)nc3-c3ccc(F)cc3)nc21 [ralimetinib] | -0.046
52 | O=C1c2ccccc2-c2n[nH]c3cccc1c23 | -0.033
53 | CCCS(=O)(=O)Nc1ccc(F)c(C(=O)c2c[nH]c3ncc(Cl)cc23)c1F | -0.043
54 | FC(F)(F)c1ccc(/C=C/c2nc(COc3ccc(CCCCn4ccnn4)cc3)co2)cc1 [mubritinib] | 0.01
55 | CCCS(=O)(=O)Nc1ccc(F)c(C(=O)c2c[nH]c3ncc(-c4ccc(Cl)cc4)cc23)c1F [vemurafenib] | 0.048
56 | O=C(CCCCCCNC(=O)c1cnc(N(c2ccccc2)c2ccccc2Cl)nc1)NO [citarinostat] | -0.043
57 | NC1(Cc2ccc(Cl)cc2)CCN(c2ncnc3[nH]ccc23)CC1 | 0.055
58 | COC(=O)[C@H](CCSC)NC(=O)c1ccc(NC[C@@H](N)CS)cc1-c1ccccc1 | 0.013
59 | CS(=O)(=O)N1CCN(Cc2cc3nc(-c4cccc5[nH]ncc45)nc(N4CCOCC4)c3s2)CC1 [pictilisib] | 0.104
60 | CCn1c(C(=O)N(C2CC2)C2CC2)cc2c3c(ncn3C)c(Nc3cc(C)n(C)n3)nc21 | -0.017
61 | O=C(CCCCCCC(=O)Nc1ccccc1)NO [vorinostat] | 0.053
62 | CC(C)N(C[C@H]1O[C@@H](n2cnc3c(N)ncnc32)[C@H](O)[C@@H]1O)[C@H]1C[C@@H](CCc2nc3cc(C(C)(C)C)ccc3[nH]2)C1 [pinometostat] | 0.01

— the supplement of paper PMC10849652
